Screens: PubChem, National Center for Advancing Translational Sciences (NCATS)
In the library only some 2.4% were active in any assay of this set; here they are far more common.
FEN1 inh – qHTS Assay for the Inhibitors of Human Flap endonuclease 1 (FEN1) | P39748 | Recombinant FEN1 flap cleavage, fluorescence, 15 min | Potency, µM (doses to about 114 µM), inactives show at the highest dose activity change, negative = inhibition, most hits filed as inhibitors | 0.35% of 390,000 active; note: % is set by controls: 0 for no effect and ±100 for the full control effect; nearly all actives have a fitted effect of over 65% in size
Target sequence (P39748 whole entry, looked up): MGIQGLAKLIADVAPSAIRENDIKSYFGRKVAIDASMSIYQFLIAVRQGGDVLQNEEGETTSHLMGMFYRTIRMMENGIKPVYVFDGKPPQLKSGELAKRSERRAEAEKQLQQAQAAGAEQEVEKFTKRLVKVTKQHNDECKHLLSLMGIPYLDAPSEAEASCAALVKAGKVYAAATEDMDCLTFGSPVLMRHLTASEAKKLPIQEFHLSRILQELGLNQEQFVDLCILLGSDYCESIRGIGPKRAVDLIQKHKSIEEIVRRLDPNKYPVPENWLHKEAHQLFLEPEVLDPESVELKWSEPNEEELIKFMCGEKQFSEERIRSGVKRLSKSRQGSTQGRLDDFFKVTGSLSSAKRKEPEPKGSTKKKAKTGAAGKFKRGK
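FEN1 at 10 nM preincubated with compounds 15 min at room temperature, then flap DNA substrate added at 50 nM final. Signal read at 0 and 15 min; concentration-response fitted with four-parameter Hill equation.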
POLI inh – qHTS for Inhibitors of Polymerase Iota; DNA polymerase iota (Homo sapiens), Q9UNA4; Pol iota fluorescent replication assay, 10 min; Potency, µM (highest dose often 115 µM), for inactives: top-dose activity, negative = inhibition, actives largely listed as inhibitors; 1% of 390,000 active; AID 588590, 2011
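Fluorescent replication assay read twice, at 0 min and 10 min after adding 50 nM (final) substrate. Enzyme (10 nM) and compounds were first incubated 15 min at room temperature; enzyme-free buffer wells were negative controls.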
WRN inhibitor – qHTS for Inhibitors of WRN Helicase. Bifunctional 3'-5' exonuclease/ATP-dependent helicase WRN (Homo sapiens), Q14191. WRN helicase unwinding, fluorescent forked duplex, kinetic. Potency, µM (titrated, usually from 114 µM), inactives show top-dose activity change, negative = inhibition, hits mostly inhibitors. 0.46% of 360,000 active. AID 651768, 2012; note: % is set by controls: 0 for no effect and ±100 for the full control effect; nearly all actives have a fitted effect of over 55% in size
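Enzyme (20 nM final) and test compound sit together 15 min at room temperature before substrate addition. Substrate is a single-forked duplex oligonucleotide (100 nM) labelled with fluorophore and quencher, with 2 mM ATP; helicase unwinding raises red fluorescence, read kinetically.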
POLH inh – qHTS for Inhibitors of Polymerase Eta; DNA polymerase eta (Homo sapiens), Q9Y253; recombinant Pol eta, fluorescent DNA replication assay; Potency, µM (series often up to 114 µM), inactives show top-dose activity change, negative = inhibition, usual class: inhibitors; 1.2% of 390,000 active; AID 588591, 2011; note: % is set by controls: 0 for no effect and ±100 for the full control effect
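Pol eta at 10 nM preincubated with compounds 15 min at room temperature; reaction started with fluorescent substrate (50 nM final) and read kinetically at 0 and 10 min.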
Pol beta inh – qHTS Assay for Inhibitors of DNA Polymerase Beta; Pol beta primer extension/strand displacement, fluorescence kinetic; Potency, µM (top dose mostly 114 µM), for the others: top-dose activity change, negative = inhibition, hits mostly inhibitors; 1.3% of 340,000 active; note: % is set by controls: 0 for no effect and ±100 for the full control effect
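Curves were derived by four-parameter Hill fits of normalized qHTS data. The kinetic fluorescent primer-extension read was taken at 0 and 10 min after 50 nM substrate, following a 15 min room-temperature preincubation of 10 nM enzyme with compounds.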
POLK inh – qHTS for Inhibitors of Polymerase Kappa. 0.53% of 400,000 active. purified Pol kappa, fluorescent DNA synthesis assay, 10 min. DNA polymerase kappa (Homo sapiens), Q9UBT6. Potency, µM (doses to about 107 µM), for inactives: top-dose activity, negative = inhibition, most hits filed as inhibitors. AID 588579, 2011; note: % is set by controls: 0 for no effect and ±100 for the full control effect
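Enzyme at 10 nM met test compounds for 15 min at room temperature. Substrate addition (50 nM final) began the reaction, which was monitored by fluorescence at 0 and 10 min.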
* = called active by the depositor; ? = inconclusive; / = not tested or not shown; ! = repeats disagree; [ ] = remark or other dose. Calls come from the whole dose curve; as a rule, active = well fitted curve in the direction sought with a large enough effect; inconclusive = small, poorly fitted or top-dose-only effect, or another doubt; inactive = no such curve, though single readings can be large; an effect the other way counts as inactive or inconclusive. Potency is the fitted concentration of half-maximal effect.

SMILES | FEN1 inh | POLI inh | WRN inhibitor | POLH inh | Pol beta inh | POLK inh
COc1cc(/C=N\NC(=O)c2ccc(Cn3nc([N+](=O)[O-])c(Cl)c3C)o2)ccc1O | ? | -4% | -26% | -14% | -7% | -28%
C[C@@H]1NC(=O)[C@H](CCC(N)=O)NC(=O)c2cc([N+](=O)[O-])cc(I)c2NCC[C@@H](C(N)=O)NC1=O | 0% | -2% | -3% | -14% | 20% | 1%
COC(=O)CCC(=O)OC1(C)C(=O)C=C2C=C(C3CC3)N(CCCCO)C=C2C1=O (configuration not stated) | -4% | 25µM* | 7% | 7% | -2% | -30%
CN(C)c1ccc(CNC(=O)C(Cc2ccccc2)NS(=O)(=O)c2ccc3c(c2)oc(=O)n3C)cc1 (configuration not stated) | -1% | 28% | / | -6% | 28% | -4%
O=C(NCc1nnnn1-c1ccc(F)cc1)c1ccc(S(=O)(=O)N2CCOCC2)cc1 | / | / | 12% | -12% | / | /
Cc1ccc2nc(N3CCN(c4ccccc4)CC3)c3nnnn3c2c1 | 2% | 10% | / | 1% | 37% | 10%
C[C@@H]1O[C@H](O[C@@H]2\C=C/C=C\C=C/C=C\C[C@H](C)OC(=O)/C=C\[C@H]3O[C@@H]3C[C@H](O)C[C@]3(O)C[C@@H](O)[C@@H](C(=O)O)[C@H](C2)O3)[C@@H](O)[C@H](N)[C@@H]1O (stereo in doubt) | / | / | / | / | / | 4%[19.4 µM]
C/C(=N\NC(=O)c1ccc(CSc2nc(C)cc(C)n2)cc1)c1ccco1 | 3% | 103% | 9% | -8% | 56µM* | -24%
CN(c1ccc(C(=O)NCCSCc2ccco2)cc1)S(C)(=O)=O | -4% | 7% | -13% | -14% | 1µM* | -2%
Cc1ccc(-c2cc(C(=O)N/N=C/c3c[nH]c4ccccc34)n[nH]2)o1 | -7% | ? | -15% | -15% | 28µM* | ?
COc1cc2nc(N3CCCCC3)nc(NC3CCN(C)CC3)c2cc1OC | ? | -3% | / | / | / | -4%
COc1cc(C2Nc3ccccc3-c3nnc(SCc4ccc(C)cc4)nc3O2)cc(OC)c1O (configuration not stated) | -21% | ? | / | -3% | -3% | 79µM*
CCc1nc2ccc(C(=O)Nc3ccc(C(N)=O)cc3)cn2c1N(CCC(C)C)CCN(C)C | / | / | -15% | / | / | /
Cc1ccc(C(C)C)c(OCCn2cc(C(=O)c3ccco3)c3ccccc32)c1 | -22% | -13% | / | -16% | -24% | -14%
COc1ccccc1CNC(=O)c1ccc(CS(=O)(=O)c2ccc(C)cc2)o1 | -15% | 71µM* | -15% | 45µM* | 89µM* | ?
COc1ccc(N(Cc2cc(=O)[nH]c3ccccc23)C(=O)CCl)cc1 | -5% | 8% | 1% | 35µM* | 32% | 3%
O=C(Nc1ccc(F)cc1F)c1cc(-c2ccco2)nc2ccccc12 | 5% | 19% | -31% | 1% | 5% | -11%
O=C1/C(=C\c2ccc(O)c(O)c2)Oc2c1ccc(O[C@@H]1O[C@H](CO)[C@@H](O)[C@H](O)[C@H]1O)c2O | ? | 22µM* | / | / | / | 32µM*
O=C(CC1N=C2c3ccccc3N=C(SCc3ccc(F)cc3)N2C1=O)NCc1ccco1 (configuration not stated) | 3% | 17% | -26% | -8% | 50µM* | -6%
Cc1cccc(N(Cc2cc(=O)[nH]c3ccccc23)C(=O)CCl)c1 | -21% | ? | -5%[11.6 µM] | 45µM* | ? | -6%
O=C1N/C(=C\c2ccc(O)cc2)C(=O)c2ccccc21 | -15% | 20µM* | ? | 25µM* | 2% | -17%
CCCCn1c(SCC(=O)NC(=O)NCc2ccco2)nc2cc(S(N)(=O)=O)ccc21 | 8% | ? | -9%[11.6 µM] | 79µM* | 28µM* | ?
CCn1nc(-c2ccccc2)c(-c2ccccc2)c(C(=O)Nc2ccc(NC(C)=O)cc2)c1=O | -4% | 22% | / | -21% | -21% | 1%
O=[N+]([O-])c1cc2oc3c(c2c(C=NCc2ccncc2)c1O)CCCC3 | -25% | ? | ? | ? | 18µM* | ?
Cc1cccc(OCCn2nnc3sc4c(c3c2=O)CCCC4)c1 | -13% | ? | / | / | 20µM* | -24%
SMILES | FEN1 inh | POLI inh | WRN inhibitor | POLH inh | Pol beta inh | POLK inh
O=C(CSc1ccc(-c2nc3ccccc3[nH]2)cn1)Nc1ccc(S(=O)(=O)NC2CC2)cc1 | 5% | ? | 3% | ? | 18µM* | -9%
COC(=O)c1c(NC(=O)C2CC=CCC2C(=O)O)sc(C)c1C (configuration not stated) | -8% | 30% | -3% | -9% | 5% | 5%
CC(C)c1ccc(NC(=O)Cn2c(=O)n(CCc3ccccc3)c(=O)c3ccccc32)cc1 | -6% | 12% | / | -12% | 18% | 1%
CCN(CC)c1ccccc1/C=C/[n+]1ccc(CCCCI)c2ccccc21 | ? | ? | / | / | / | 50µM*
Nc1ccc2cccc(O)c2c1 | -11% | 13µM* | -27% | 22µM* | / | 79µM*
COc1ccc(NC(=O)Cn2nnc(C(=O)NCc3ccccc3)c2N)c(OC)c1 | 11% | ? | 7% | 10% | ? | 2%[60.1 µM]
O=C(c1ccccc1)c1nn(-c2ccccc2)c(=O)cc1-c1ccccc1 | / | / | -5% | / | / | /
CCOc1ccc(C(=O)Nc2cccc(NC(=O)c3ccco3)c2)cc1Cl | 89µM* | 89µM* | / | -11% | -23% | 0%
CCOC(=O)C1CCN(c2ncnc3c2cnn3-c2ccc(OC)cc2)CC1 | -7% | 11% | -19% | -7% | 50µM* | -23%
C/C=C(/C)C(=O)Nc1cccc(C2=NOC3(C2)C[C@H](C(N)=O)N(C(=O)Cc2ccc([N+](=O)[O-])cc2)C3)c1 (some centres not stated) | 11% | -4% | 5% | -21% | -1% | 1%
CC(=O)c1ccccc1NS(=O)(=O)c1cccc2nonc12 | -10% | -9% | 3% | 10% | -20% | 2%
O=C(O)c1ccccc1NS(=O)(=O)c1ccc(NN=Cc2ccc(F)cc2)c([N+](=O)[O-])c1 | -23% | -18% | ? | 35µM* | / | -19%
O=C(CCC1N=C2c3ccccc3N=C(SCc3ccc(Cl)cc3)N2C1=O)NCCc1ccccc1 (configuration not stated) | -17% | 89µM* | / | -15% | 16% | -38%
CCCCCC/C(C)=C1/SC(=S)NC1=O | -7% | ? | -16% | -18% | 6% | -7%
COc1ccc(CN2CCC3CC2c2cc(Cl)ccc23)cc1 (configuration not stated) | 4% | 20% | -5% | -10% | / | 23%
O=C(CCS(=O)(=O)c1ccccc1)Nc1nnc(C(F)(F)F)s1 | 3% | 6% | 0% | -10% | 50µM* | 0%
